# Measured values published in PubChem BioAssay (NCATS).
# Inconclusive results are not listed. Calls of active or inactive are those of the source. Calls follow the shape of the full dose curve.
# Target: Peroxisome proliferator-activated receptor delta (Homo sapiens) (UniProt Q03181)
# Assay: qHTS assay for small molecule agonists of peroxisome proliferator-activated receptor delta signaling (AID 588534)
# Settings: HEK293T PPARdelta-UAS-bla, beta-lactamase ratio, 18 h; series mostly up to 76.7 µM
# In short: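 Cells carrying a PPAR-delta beta-lactamase reporter were treated with compounds for 18 h at 37 °C in agonist mode. CCF4 fluorescence was read after 2 h; EC50 and efficacy from Hill fits.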
# Peroxisome proliferator-activated receptor delta (Homo sapiens), sequence (Q03181 whole entry, looked up): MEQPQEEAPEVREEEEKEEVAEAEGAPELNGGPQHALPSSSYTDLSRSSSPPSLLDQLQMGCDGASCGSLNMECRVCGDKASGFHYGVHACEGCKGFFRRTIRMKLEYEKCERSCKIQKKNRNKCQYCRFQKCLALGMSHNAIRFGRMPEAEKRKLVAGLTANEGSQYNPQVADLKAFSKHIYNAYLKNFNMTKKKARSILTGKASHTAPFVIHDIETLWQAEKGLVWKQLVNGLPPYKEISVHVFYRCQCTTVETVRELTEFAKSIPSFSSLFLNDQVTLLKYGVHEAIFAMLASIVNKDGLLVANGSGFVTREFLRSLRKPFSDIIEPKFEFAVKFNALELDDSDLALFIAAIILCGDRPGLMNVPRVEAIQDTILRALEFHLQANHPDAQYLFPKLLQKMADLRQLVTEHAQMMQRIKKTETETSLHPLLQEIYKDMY
row,Structure (SMILES),outcome
1,CC(=O)OC1CCC(C(C)(C)C)CC1 (stereo not given),inactive
2,Brc1cc(Oc2cc(Br)c(Br)c(Br)c2Br)c(Br)c(Br)c1Br,inactive
3,O=C(Cl)c1ccc(C(=O)Cl)cc1,inactive
4,CCCCCCCC/C=C\CCCCCCCCO,inactive
5,O=C(c1ccc(Cl)cc1)c1ccc(Cl)cc1,inactive
6,CCCOCC(C)O (stereo not given),inactive
7,NC(=O)c1ccc([N+](=O)[O-])cc1,inactive
8,CC/C=C/C#N,inactive
9,CCCCCCc1ccc(-c2ccc(C#N)cc2)cc1,inactive
10,CC1(C)CC(OC(=O)CCCCCCCCC(=O)OC2CC(C)(C)NC(C)(C)C2)CC(C)(C)N1,inactive
11,O=C=NC1CCC(CC2CCC(N=C=O)CC2)CC1 (stereo not given),inactive
12,Cc1cscn1,inactive
13,CC(C)(C)c1ccc(OCC2CO2)cc1 (stereo not given),inactive
14,CCOCC(=O)O,inactive
15,CSC(=O)c1cccc2nnsc12,inactive
16,CC(C)O.CC(C)O.CC(C)O.CC(C)O.[Ti],inactive
17,CC1CCCO1 (stereo not given),inactive
18,C=CCOC(=O)COCCC(C)C,inactive
19,CC(=O)c1cc(C)oc1C,inactive
20,S=C(NC1CCCCC1)NC1CCCCC1,inactive

row,Structure (SMILES),outcome
1,O=C(O)c1ccc(C(=O)O)c(C(=O)O)c1,inactive
2,CSCCC=O,inactive
3,O=[N+]([O-])c1c(Cl)cc(Cl)cc1Cl,inactive
4,CC1(N)CCC(C(C)(C)N)CC1 (stereo not given),inactive
5,CC(C)(C)OCC1CO1 (stereo not given),inactive
6,OC/C(Br)=C(\Br)CO,inactive
7,Nc1cccc(S(=O)(=O)O)c1,inactive
8,NS(=O)(=O)O,inactive
9,C=CC(=O)OCCOc1ccccc1,inactive
10,CC=C(Cl)Cl,inactive
11,C/C(C=O)=C/c1ccccc1,inactive
12,COC(OC)(C(=O)c1ccccc1)c1ccccc1,inactive
13,O=C(O)c1cccc([N+](=O)[O-])c1,inactive
14,NC(=O)c1cccc([N+](=O)[O-])c1,inactive
15,CCCCNCC,inactive
16,CCN(Cc1ccccc1)c1ccccc1,inactive
17,C=Cc1cccc(C)c1,inactive
18,Cc1ccc(C(=O)c2ccccc2)cc1,inactive
19,CC(=O)C1(C)CC2=C(CCCC2(C)C)CC1C (stereo not given),inactive
20,Oc1cc2c(cc1O)[C@H]1c3ccc(O)c(O)c3OC[C@@]1(O)C2,inactive
